hgDAF12 agonist = activates the H. glycines DAF-12 receptor ligand-binding domain | HEK293 GAL4-hgDAF12 UAS-luciferase reporter, agonist luminescence; normalized to butyrate control | activation, % at 6.8 µM | hit rate 1.8% among 370,000 | AID 687014;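 active = activation above a cutoff set at the mean of all screened compounds plus 3 SD, cut at about 10% in these data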;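 note: 0% = DMSO wells and 100% = sodium butyrate wells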
DAX1 inh-1 = DAX1 (NR0B1) inhibition, primary screen. inhibition, % at 6.8 µM. HEK293T StAR-luciferase reporter, SF-1/DAX-1 repression relief. hit rate 1.1% among 370,000;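 active = inhibition above the mean over all tested compounds plus 3 SD, cut at about 3.6% in these data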;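 note: 0% = DAX-1 cells with DMSO and 100% = cells lacking DAX-1 with DMSO; higher inhibition means more luminescence from relief of DAX-1 repression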
ssDAF-12 act = S. stercoralis DAF-12 activation, primary screen | hit rate 1% among 370,000 | activation, % at 6.8 µM | HEK293 ssDAF-12/GRIP1 lit1-tk-luc reporter, luminescence; % of 3 µM dafachronic acid response;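 active = activation above the mean over all tested compounds plus 3 SD, cut at about 0.9% in these data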;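 note: 0% = DMSO-only wells and 100% = 3 µM delta7-dafachronic acid wells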
SMARCA2 act = increases SMARCA2 function in MMTV reporter cells; activation, % at 9.1 µM; hit rate 1% among 370,000; MG213 cells, MMTV-luciferase reporter, dexamethasone, overnight; AID 652017; in the data active = activation above about 7.8%;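 note: 0% = vehicle wells and 100% = reference activator wells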
DAX1 inh-2 = inhibits human nuclear receptor DAX1; hit rate 0.99% among 340,000; P51843; HEK293 Gal4-DAX1 luciferase reporter, luminescence; inhibition, % at 6.75 µM;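 active = inhibition above the mean over all tested compounds plus 3 SD, cut at about 4.2% in these data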;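 note: 0% = DAX1-transfected cells with DMSO and 100% = empty-vector control cells with DMSO; inhibition shows as a rise in luminescence from relieved DAX1 repression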
Target sequence (P51843 207-470 limits assumed): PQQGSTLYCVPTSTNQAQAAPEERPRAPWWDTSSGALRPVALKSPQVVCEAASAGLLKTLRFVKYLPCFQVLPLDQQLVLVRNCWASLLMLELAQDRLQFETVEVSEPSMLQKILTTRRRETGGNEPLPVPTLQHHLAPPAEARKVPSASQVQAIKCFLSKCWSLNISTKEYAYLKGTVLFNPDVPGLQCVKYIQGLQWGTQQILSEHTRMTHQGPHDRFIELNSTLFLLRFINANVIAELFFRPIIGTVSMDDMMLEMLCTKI
hcDAF12 agonist = activators of H. contortus DAF-12 nuclear receptor | HEK293 hcDAF-12 lit1-tk-luc reporter, luminescence; 0% DMSO, 100% Δ7-dafachronic acid | activation, % at 6.8 µM | hit rate 1.4% among 370,000 | AID 652067;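 active = activation above the mean of all tested compounds plus 3 SD, cut at about 5.5% in these data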;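 note: 100% = response to 3 µM Δ7-dafachronic acid high control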
DAX1 inh confirm = NR0B1 (human) inhibition, confirmation | shares compounds with DAX1 inh-1 | HEK293T StAR-promoter luciferase reporter, SF-1/DAX-1 repression | inhibition, % at 6.8 µM | hit rate 87% among 2,400 | AID 652134;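 active = inhibition above the average of every tested compound plus 3 SD, cut at about 3.8% in these data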;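 note: 0% = DAX-1 cells with DMSO and 100% = no DAX-1 control cells with DMSO; active compounds raise luminescence by relieving repression of the StAR reporter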
Target sequence (P51843 whole entry, looked up): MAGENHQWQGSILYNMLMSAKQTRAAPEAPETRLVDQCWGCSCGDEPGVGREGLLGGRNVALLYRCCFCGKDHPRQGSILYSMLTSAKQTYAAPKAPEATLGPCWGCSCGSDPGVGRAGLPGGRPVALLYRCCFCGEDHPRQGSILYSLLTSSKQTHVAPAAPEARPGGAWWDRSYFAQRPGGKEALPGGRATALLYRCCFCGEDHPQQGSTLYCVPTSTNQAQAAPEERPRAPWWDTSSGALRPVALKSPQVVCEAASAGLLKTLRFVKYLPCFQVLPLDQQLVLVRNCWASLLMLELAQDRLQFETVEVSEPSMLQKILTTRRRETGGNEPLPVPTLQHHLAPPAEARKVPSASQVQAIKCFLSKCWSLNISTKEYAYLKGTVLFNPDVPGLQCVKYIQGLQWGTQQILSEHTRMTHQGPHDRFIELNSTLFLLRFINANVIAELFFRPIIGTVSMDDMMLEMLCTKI
SF1 mutant ctr = nonselective inhibitor or artifact in SF-1 mutant DAX1 counter-screen. shares compounds with DAX1 inh-1. HEK293 StAR-luciferase, SF-1 AF2 mutant, luminescence. inhibition, % at 6.8 µM. hit rate 78% among 2,400;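 active = inhibition above the mean of all tested compounds plus 3 SD, cut at about 3% in these data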;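 note: 0% = DAX-1 transfected cells with DMSO and 100% = cells without DAX-1 with DMSO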
SMARCA2 act conf = confirmation of SMARCA2 (BRM) function activators. shares compounds with SMARCA2 act. MG213 cells, MMTV-luciferase with dexamethasone, luminescence, overnight; MG213 cells expressing E1A, Rb sequestered; DMSO wells 0%, reference activator 100%. activation, % at 9.1 µM. hit rate 30% among 3,500;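 active = activation above its plate's cutoff, the mean activation of tested wells plus 3 SD, cut at about 7.9% in these data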
VP16 Luc act = counter-screen for SMARCA2 activators: GAL4-VP16 luciferase reporter activation; shares compounds with SMARCA2 act; HEK293 GAL4-VP16 pG5luc reporter, luciferase luminescence; scaled: DMSO wells 0%, SAHA wells 100%; activation, % at 9.1 µM; hit rate 41% among 3,500;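 active = activation above the solvent-only control well mean plus 3 SD, averaged across control plates, cut at about 5.2% in these data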
LXRb hcDAF ctr = activates human LXR-beta, counter-screen for hcDAF-12 agonists. shares compounds with hcDAF12 agonist. HEK293 Gal4-LXR tk-luc reporter, luminescence, 24 h; normalized: DMSO 0%, positive control 100%. activation, % at 6.8 µM. 3,400 tested, under 10 active. AID 743027;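 active = mean percent activation of the reporter above a cutoff set as the average over tested compounds plus their standard deviation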
hcDAF12 conf = hcDAF-12 agonism, confirmation assay; shares compounds with hcDAF12 agonist; hit rate 61% among 3,400; activation, % at 6.8 µM; AID 743032; HEK293 hcDAF-12 lit1-tk-luc reporter, luminescence; % of Δ7-dafachronic acid response;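 active = mean activation across triplicate tests above the threshold derived from the earlier primary screen, cut at about 5.5% in these data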;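 note: 0% = DMSO only wells and 100% = 3 µM Δ7-dafachronic acid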
hgDAF12 ag = confirmation of H. glycines DAF-12 agonists; hit rate 80% among 3,300; AID 743050; shares compounds with hgDAF12 agonist; HEK293 GAL4-hgDAF12 luciferase reporter, agonist mode; percent of butyrate response; activation, % at 6.8 µM;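 active = mean activation over triplicate wells above the hit cutoff derived from the earlier primary screen, cut at about 11% in these data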;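 note: 0% = DMSO low control and 100% = 2 mM sodium butyrate high control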
LXR ag 2 = activates human LXR-beta, counter-screen for DAF-12 agonists | shares compounds with hgDAF12 agonist | HEK293 Gal4-LXR luciferase reporter, 24 h | activation, % at 6.8 µM | 3,300 tested, under 10 active;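 active = mean activation of the triplicate above a set limit carried over from the primary screen, none filed active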
An asterisk follows results filed as active; x = not tested or not shown. The list is not random: actives were taken first. Their share in the collection is about 4.8%.

SMILES | hgDAF12 agonist | DAX1 inh-1 | ssDAF-12 act | SMARCA2 act | DAX1 inh-2 | hcDAF12 agonist | DAX1 inh confirm | SF1 mutant ctr | hgDAF12 ag | LXR ag 2 | others
CCC(=O)Oc1ccc(C(=O)Nc2ccc3c(c2)OCO3)cc1 | 22.1* | 5.5* | 1.7* | 2.4 | x | 3.5 | 12.7* | 7.8* | 15.4* | 0.8
CN(c1ccccc1)S(=O)(=O)c1cc(C(=O)N2CCN(c3ccccn3)CC2)ccc1Cl | -3.2 | -1.2 | -2.0 | -1.8 | -3.7 | -3.1 | x | x | x | x
O=C(NCc1ccco1)c1noc2c1CCCC2 | 0.4 | -0.5 | -0.7 | -1.7 | 2.0 | 0.0 | x | x | x | x
O=C(c1ccco1)N(Cc1cccnc1)C(c1ccccc1)c1nc2ccccc2[nH]1 (configuration not stated) | 7.7 | 6.0* | -0.2 | 8.6* | x | 1.8 | 3.8* | 3.1* | x | x | SMARCA2 act conf=11.0*;VP16 Luc act=6.1*
Cc1ccccc1-n1c(SCC(=O)NC2CCS(=O)(=O)C2)nc2ccccc2c1=O (configuration not stated) | -1.9 | -1.6 | -1.8 | -0.7 | -0.7 | -1.2 | x | x | x | x
CS(=O)(=O)c1ccc2nc(NC(=O)C3CCCO3)sc2c1 (configuration not stated) | -0.1 | -0.4 | -0.8 | 4.0 | 0.7 | 0.4 | x | x | x | x
Cc1ccc(NC(=O)CNc2cccc(S(=O)(=O)N3CCCCC3)c2)cc1F | -6.5 | -3.1 | -2.2 | -3.4 | -1.6 | -2.0 | x | x | x | x
[O-][n+]1ccccc1/C=C/c1ccccc1 | 0.0 | -0.3 | -0.5 | 3.9 | 1.6 | 1.0 | x | x | x | x
COc1cccc(C(=O)/C=C2\Sc3ccccc3N2C)c1 | 28.2* | 5.4* | 2.6* | 7.0 | 1.1 | 13.0* | 11.4* | 10.0* | 21.6* | 1.0 | LXRb hcDAF ctr=1.7;hcDAF12 conf=9.1*
COc1ccc(C(=O)c2ccc(-c3ccc(OC)cc3)nc2)cc1 | -1.0 | 0.1 | -1.1 | -1.6 | -0.6 | 1.0 | x | x | x | x
CC(C)(C)c1ccc(C(=O)NCc2ccccc2)cc1 | 10.0 | 1.6 | -1.2 | 2.7 | 2.0 | 1.6 | x | x | x | x
COc1ccc(/C=N/NC(=O)c2ccncc2)cc1CN1CCOCC1 | 0.5 | 0.2 | -1.0 | -2.7 | 0.1 | 0.3 | x | x | x | x
CCN(C(=O)c1ccc2c(=O)n3c(nc2c1)CCCCC3)c1ccc(F)cc1 | -0.3 | 0.1 | -0.8 | 2.5 | -0.9 | -0.2 | x | x | x | x
Cc1cccc(NC(=O)c2cnc3ccccn3c2=O)c1 | 22.4* | 7.7* | 0.5 | 2.7 | 0.9 | 8.8* | 10.6* | 4.4* | 16.6* | 1.2 | LXRb hcDAF ctr=1.6;hcDAF12 conf=6.1*
Cc1cc2cc(CNC(=O)Cc3cccs3)ccc2n1C | x | x | x | x | 0.1 | x | x | x | x | x
CC(C)(C)Cc1c(-c2ccco2)nc2ccc(Cl)cn12 | 2.4 | 0.6 | 0.7 | 12.8* | x | 1.3 | x | x | x | x | SMARCA2 act conf=1.2;VP16 Luc act=0.8
COc1ccccc1/C=C/C=N/n1c(-c2cc(C)[nH]n2)n[nH]c1=S | -2.2 | 0.6 | -0.4 | -1.7 | -0.1 | -2.0 | x | x | x | x
Cc1ccc2c(Cl)c(C(=O)NCC3CCCO3)sc2c1 (configuration not stated) | 7.8 | 2.9 | -0.3 | 4.7 | 2.8 | 3.0 | x | x | x | x
Cn1nccc1C(=O)OCC(=O)Nc1ccc(S(N)(=O)=O)cc1 | -0.9 | 0.1 | -1.2 | 2.1 | 0.3 | 0.9 | x | x | x | x
CCCOc1ccc(Cc2c(O)nc(SC)[nH]c2=O)cc1 | -0.2 | -0.4 | -0.5 | -0.3 | -0.4 | 0.4 | x | x | x | x
c1ccc2nc3c(nc2c1)[nH]c1ccccc13 | 18.3* | 4.6* | 1.7* | 7.1 | 3.2 | 7.0* | 13.7* | 7.6* | 17.3* | 0.7 | LXRb hcDAF ctr=1.9;hcDAF12 conf=10.7*
COc1ccc2cc(CCC(C)=O)ccc2c1 | 14.4* | 5.2* | 0.4 | 3.3 | 2.5 | 2.7 | 9.6* | 7.9* | 16.0* | 0.6
COc1ccc(Nc2ccc(N3C(=O)CCCC3=O)cc2[N+](=O)[O-])cc1OC | -2.8 | -0.7 | -1.7 | -2.5 | -0.7 | -3.4 | x | x | x | x
Cc1ccc(C(=O)Nc2nc3ccccc3s2)s1 | 21.4* | 4.8* | 0.7 | -1.2 | 0.6 | 11.9* | 15.8* | 6.2* | 21.7* | 1.2 | LXRb hcDAF ctr=1.8;hcDAF12 conf=11.1*
NC(=O)c1ccccc1N/C=C/C(=O)c1ccc(Cl)cc1Cl | 15.5* | 6.3* | 0.3 | 3.4 | -1.0 | 8.1* | 17.2* | 7.6* | 17.1* | 0.9 | LXRb hcDAF ctr=1.4;hcDAF12 conf=8.2*
SMILES | hgDAF12 agonist | DAX1 inh-1 | ssDAF-12 act | SMARCA2 act | DAX1 inh-2 | hcDAF12 agonist | DAX1 inh confirm | SF1 mutant ctr | hgDAF12 ag | LXR ag 2 | others
O=C(Nc1cccnc1)Nc1ccc(Br)cc1Cl | 1.2 | 0.2 | -0.5 | -3.2 | 0.6 | -1.1 | x | x | x | x
COC(=O)CSc1nc2ccc(C)cc2cc1C#N | 25.9* | 8.8* | 1.4* | 7.5 | 5.9* | 7.2* | 18.8* | 11.1* | 19.9* | 1.1 | LXRb hcDAF ctr=1.4;hcDAF12 conf=3.9
Cc1ccc(-c2noc(CCCC(=O)N3CCOCC3)n2)cc1 | -1.4 | -0.8 | -1.6 | -2.2 | 0.6 | -0.6 | x | x | x | x
Cc1ccc(C(=O)NC2CCC(C)CC2)s1 (configuration not stated) | 19.5* | 13.8* | 1.0* | 5.8 | 0.8 | 3.6 | 15.4* | 6.6* | 18.0* | 0.8
CNC(=O)N/N=C(\N)c1ccccn1 | -0.2 | 0.5 | -0.9 | -2.8 | -1.2 | -1.7 | x | x | x | x
COc1ccc(/C=N/Nc2nccnc2Cl)cc1 | 12.1* | 5.9* | 0.2 | 8.7* | -1.5 | 5.5 | 13.9* | 8.7* | x | x | SMARCA2 act conf=4.6;VP16 Luc act=11.5*
O=C(O)CCC(=O)NNc1ncnc2ccccc12 | -4.8 | -1.1 | -1.0 | -1.6 | 3.2 | -0.1 | x | x | x | x

High-throughput results: PubChem, The Scripps Research Institute Molecular Screening Center
